# D3 antag – D3 dopamine receptor (human) antagonism | max response, negative = inhibition, % | D3R cells, DiscoveRx beta-arrestin luminescence, antagonist mode; active compounds read low | P35462 | 360,000 tested, 2.5% active; in the data active = max response below about -50%; inconclusive = no clear call, values can overlap the other calls; also: % is scaled to controls: 0 for no effect and ±100 for the full control effect
#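 Cells expressing the human receptor were seeded at 1500 cells/well, incubated overnight at 37 degrees C in 5% CO2, then exposed to library compounds with dopamine controls for 90 minutes at 37 degrees C before luminescent detection.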
# DRD3 agonist – agonists of human D3 dopamine receptor. D3R DiscoveRx beta-arrestin cells, luminescence, 90 min. max activation, %. 410,000 tested, 0.58% active; in the data active = max activation above about 30%; also: 0% is about no effect
#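 Cells at 1500/well, incubated overnight, then treated with pinned compounds (dopamine as control) for 90 min at 37 degrees C. DiscoveRx reagent added for 30 - 60 minutes at room temperature; luminescence read.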
# Giardia kill – Giardia lamblia killing. Giardia lamblia trophozoite viability. activity change, % at 7.66 µM, hits read low. 340,000 tested, 0.15% active. AID 540267; in the data active = activity change below about -80%; inconclusive = between about -30% and that limit;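 also: parasites exposed to compound for two days anaerobically before the ATP read; % is scaled to controls: 0 for no effect and ±100 for the full control effect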
#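 Each well holds 100 Giardia trophozoites and compound. After two days (48 hrs) at 37 deg C in anaerobic conditions, ATP is quantified by luminescence.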
# B2AR arrestin – recruits beta-arrestin to the human beta2-adrenergic receptor. P07550. beta-arrestin recruitment to beta2AR, cell-based reporter. Potency, µM (highest dose often 46.1 µM), for inactives: top-dose activation, most hits filed as activators. 330,000 tested, 0.02% active; active = well fitted activation curve with a large enough effect; inconclusive = small, poorly fitted or top-dose-only effect;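 also: potency is read from the fitted curve at half-maximal effect; 0% = DMSO controls and full agonism = EC100 isoproterenol or metaproterenol; nearly all actives have a fitted effect of over 65% in size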
# Target sequence (P07550 whole entry, looked up): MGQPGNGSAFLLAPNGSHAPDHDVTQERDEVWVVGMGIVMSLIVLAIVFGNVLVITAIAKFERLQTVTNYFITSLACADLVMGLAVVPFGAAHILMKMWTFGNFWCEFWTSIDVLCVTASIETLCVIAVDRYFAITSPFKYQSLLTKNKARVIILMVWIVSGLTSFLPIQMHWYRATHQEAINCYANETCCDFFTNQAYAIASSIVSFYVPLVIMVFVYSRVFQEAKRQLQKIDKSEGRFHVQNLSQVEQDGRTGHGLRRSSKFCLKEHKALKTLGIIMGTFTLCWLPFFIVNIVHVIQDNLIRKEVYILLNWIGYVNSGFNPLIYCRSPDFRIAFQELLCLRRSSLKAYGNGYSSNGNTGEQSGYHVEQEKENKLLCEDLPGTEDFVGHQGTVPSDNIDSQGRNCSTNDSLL
# * hit, by the source's call; u = inconclusive; x = no result shown. Most compounds without a hit are left out; they make up all but 2.8% or so of the library.
SMILES,D3 antag,DRD3 agonist,Giardia kill,B2AR arrestin
COc1cc(NS(=O)(=O)c2ccc(NC(=S)NC(=O)c3cccs3)cc2)nc(OC)n1,-14,4,61,-1%
O=C(c1ccncc1)c1ccc(NC(=O)c2cccs2)cc1,4,-1,-5,0%
Cc1ccc2c(c1)C(=O)CC1(CCCC1)O2,16,13,18,0%
CCN(CC)CCOC[C@H]1O[C@@H](O)[C@H](OCCN(CC)CC)[C@@H](O)[C@@H]1O,x,5,x,x
CN(C)C(=O)c1cccc(-c2cc(NC=O)c3ncc(-c4ccc(F)cc4)n3c2)c1,0,-9,x,x
COCCOC(=O)c1c(C)oc2ccc(OCc3cc(C(=O)OC)oc3C)cc12,28,48*,3,7%
COc1ccc(C(CNC(=O)c2ccc(N3CCCC3=O)cc2)N(C)C)cc1 (stereo not drawn),16,-6,6,0%
CCOc1ccc(-n2c(=O)cc(N3CCN(c4ccc(F)cc4)CC3)[nH]c2=O)cc1,-114*,-2,9,0%
N#C/C(=C\c1ccc(-c2cc(Cl)ccc2Cl)o1)C(=O)Nc1ccccc1C(=O)O,x,33*,x,x
COc1cccc(CN(C(=O)c2ccc(C(C)(C)C)cc2)C2CCS(=O)(=O)C2)c1 (stereo not drawn),x,9,x,x
CCN(CC)CC(=O)Nc1sc(C)cc1C(=O)c1ccc(C)cc1,-6,1,-21,-1%
CC(=O)Nc1ccc(OCC(O)CN2CCN(c3cc(Cl)ccc3C)CC2)cc1 (stereo not drawn),-10,-58,-3,0%
CC1(c2ccccc2Cl)NC(=O)N(CC(=O)Nc2ccc3c(c2)OCO3)C1=O (stereo not drawn),-71*,2,5,-1%
Cc1cccc(NC(=S)NC2CC3CCCC(C2)N3Cc2ccccc2)c1C (stereo not drawn),-100*,-8,-8,-1%
Cc1ccc(S(=O)(=O)Cn2nnnc2C(C(C)C)N2CCSCC2)cc1 (stereo not drawn),-16,-11,-13,1%
Cc1cc(C)cc(NS(=O)(=O)c2ccc3c(c2)CCCN3C(=O)C2CCC2)c1,x,3,x,x
CN(C)C(=O)C#Cc1ccccc1,5,6,10,0%
COc1ccc2c(c1)N(C[C@H](C)CN(C)C)c1ccccc1S2,-106*,-93,8,x
O=C(C[n+]1cc(-c2ccc(Br)cc2)n2c1CCCCC2)c1ccccc1,-24,-13,0,-1%
O=C(NC(=S)N1CCN(C/C=C/c2ccccc2)CC1)c1ccco1,-3,-5,6,0%
O=C1c2ccccc2NC(c2ccccc2OCc2ccccc2)N1Cc1ccco1 (stereo not drawn),x,x,-21,x
Cc1cc(N2CCC(C)CC2)nc2ccc(NC(=O)/C=C/c3cccc(Cl)c3)cc12,x,-1,x,x
CC(C)NCCOc1cccc(Br)c1,-75*,-2,3,0%
CCOC(=O)C1CCN(C(=O)CSc2n[nH]c(-c3ccccc3Cl)n2)CC1,x,-15,x,x
Cc1cc(-c2ccc(N=Nc3ccc4c(S(=O)(=O)O)cc(S(=O)(=O)O)c(N)c4c3O)c(C)c2)ccc1N=Nc1ccc2c(S(=O)(=O)O)cc(S(=O)(=O)O)c(N)c2c1O,x,-9,x,x
SMILES,D3 antag,DRD3 agonist,Giardia kill,B2AR arrestin
CCc1c(C)sc2c1CCN(Cc1ccccc1)C2c1ccccc1 (stereo not drawn),x,-1,x,x
C/C(=C\c1ccccc1)CN1CCC(C(=O)N2CCCCC2)CC1,-57*,-12,1,0%
Cc1ccc(-n2nc(C)c3c(C(F)(F)F)cc(-c4cccnc4)nc32)cc1C,x,14,x,x
CCOc1ccc(S(=O)(=O)N(C)c2ccc(OCC(=O)NCC3CCCO3)cc2)cc1 (stereo not drawn),6,-1,-3,0%
Cc1c(NC(=O)COC(=O)C2CC3C=CC2C3)c(=O)n(-c2ccccc2)n1C (stereo not drawn),-76*,-6,-9,0%
NS(=O)(=O)c1ccc(Nc2ncccc2[N+](=O)[O-])cc1,-17,3,-91*,0%
COc1ccc(-c2cccc(C3C4C=CCCC4(C)C(=O)N3Cc3ccccc3)c2)cc1 (stereo not drawn),x,x,-23,x
CN=c1scc(-c2ccco2)n1/N=C/c1ccc(O)c(O)c1,-10,51*,-27,-1%
CC1(C)CC(=O)C2=C(C1)OC(N)=C(C#N)C2c1ccc(OC(=O)N2CCOCC2)cc1 (stereo not drawn),-13,-3,20,0%
C[C@H](O)[C@@H]1CN2CCc3c([nH]c4ccccc34)[C@@H]2C[C@@H]1N(C)C(=O)Nc1cc(Cl)cc(Cl)c1,-50*,-15,x,x
CCN(CCO)c1ccc(Nc2cc(-c3ccc(-c4ccccc4)cc3)ncn2)cc1,105,18,x,x
COc1ccc(C(CNC(=O)c2ccc(-c3nc4ccccc4s3)o2)N2CCCC2)cc1 (stereo not drawn),-83*,-20,7,1%
O=C(O)CCC(=O)N1CC=C(c2ccccc2)CC1,u,-23,-6,0%
CCC1CCCCN1c1nc(-c2cccc(OC)c2O)nc2ccccc12 (stereo not drawn),28,31*,1,1%
CN(C)CC(=O)Nc1cc(C(F)(F)F)ccc1Cl,-58*,-12,-13,0%
CC1CCN(CCOCCOc2ccc(Cl)cc2Br)CC1,-88*,-28,9,0%
Cc1cc2ccccc2n1CCNC(=O)C(C)C,0,-12,58,0%
CC(=O)Nc1ccc(NC(=O)C(NC(=O)c2ccc(Cl)cc2)C(C)C)cc1 (stereo not drawn),-15,2,x,x
COc1c2ccoc2c(OC[C@@H](OC(C)=O)C(C)(C)O)c2oc(=O)ccc12,30,48*,11,0%
Clc1ccc(-c2ccc(CN3CCCCC3)o2)cc1,-106*,-6,-5,0%
COc1cc(S(=O)(=O)N2CCC(O)(c3cccc(C(F)(F)F)c3)CC2)ccc1-n1cnnn1,-82*,2,9,-1%
COc1ccc(-c2cc(C(F)(F)F)nc(N3CCN(C)CC3)n2)cc1,-66*,1,8,-1%
COc1ccc(C2=NN(C(=O)COC(=O)c3ccc(S(C)(=O)=O)c([N+](=O)[O-])c3)C(c3ccco3)C2)cc1 (stereo not drawn),-56*,-12,-4,0%
O=C(Oc1cccc2cccnc12)c1ccc2c(c1)OCCO2,-84*,-4,u,u
Cc1oc2cc3oc(=O)c(CCC(=O)NC4CC4)c(C)c3cc2c1C,78,79*,-8,5%
CC(=O)Nc1ccc(OCC(O)CN2CCN(c3ccc(C)c(Cl)c3)CC2)cc1 (stereo not drawn),-144*,-32,-1,-1%
CC(C)c1ccc(NC(=O)CS(=O)(=O)c2cccc3nsnc23)cc1,x,-2,x,x
CN(C)CCNC(=O)C12CC3(C)CC(C)(CC(C)(C3)C1)C2,-52*,7,-4,0%
O=C(CN1CCN(Cc2ccccc2)CC1)N1CCCc2ccccc21,-51*,-22,-14,0%
